Inconclusive results are not listed. Activity calls are given as the source filed them. The call rests on the fitted dose curve; in most records, active means well fitted curve in the direction sought with a large enough effect; inconclusive means small, poorly fitted or top-dose-only effect, or another doubt; inactive means no such curve, though single readings can be large; an effect the other way counts as inactive or inconclusive.
Experiments:
CRL-7250 = normal cell line; assay: Cytotoxic Profiling of Annotated Libraries Using Quantitative High-Throughput Screening (AID 1296008); details: Five cell lines viability, CellTiter-Glo ATP luminescence, 48-72 h; max response: hits give low values; further: nearly all actives have a fitted effect of over 60% in size; on max response: on the % scale 0 is the no-effect control and ±100 the full control effect
Summary of the method: (§1)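 Compounds were pin-transferred onto cells and incubated 48 or 72 hr at 37 degree Celsius, 95% humidity. CellTiter-Glo was added, plates sat 10 min at room temperature, then ATP-coupled luminescence was imaged as the viability read-out.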

HaCat [1] = assay: as above; details: Five cell lines viability, CellTiter-Glo ATP luminescence, 48-72 h; max response: hits give low values
Summary of the method: as §1

KB-3-1 = assay: as above; details: Five cell lines viability, CellTiter-Glo ATP luminescence, 48-72 h; max response: hits give low values
Summary of the method: as §1

NIH3T3 [2] = assay: as above; details: Five cell lines viability, CellTiter-Glo ATP luminescence, 48-72 h; max response: hits give low values
Summary of the method: as §1

NIH3T3 [3] = assay: qHTS assay to identify novel small-molecules to repurpose for Merkel cell carcinoma treatment (AID 1296009); details: MCC and control cell lines, CellTiter-Glo viability, 72 h; at 44.8 µM (top of the series) unless noted; further: nearly all actives have a fitted effect of over 60% in size
Summary of the method: (§2)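 Cells exposed to NPC (8-point) and MIPE (11-point) compound dilutions for 72 hr at 37 degree celsius; viability read by CellTiter-Glo luminescence, normalized to no-cell and DMSO in-plate controls.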

C33A = assay: Primary qHTS to identify gynecologic anti-cancer compounds using libraries of approved drugs and bioactive compounds (AID 1345084); details: Gynecologic cancer cell panel viability, ATPlite luminescence, 48 h; series mostly up to 57.5 µM; further: on the % scale 0 is the no-effect control and ±100 the full control effect; nearly all actives have a fitted effect of over 55% in size
Summary of the method: (§3)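 Cells, 1,000 per well, plated 16 h, then exposed 48 h at 37 C to compounds. Viability by ATPlite luminescence after 15 min at room temperature.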

CASKI = assay: as above; details: Gynecologic cancer cell panel viability, ATPlite luminescence, 48 h; series mostly up to 57.5 µM
Summary of the method: as §3

Es-2 = assay: as above; details: Gynecologic cancer cell panel viability, ATPlite luminescence, 48 h; series mostly up to 57.5 µM
Summary of the method: as §3

HeLa = assay: as above; details: Gynecologic cancer cell panel viability, ATPlite luminescence, 48 h; series mostly up to 57.5 µM
Summary of the method: as §3

Hek293T = assay: as above; details: Gynecologic cancer cell panel viability, ATPlite luminescence, 48 h, control line for the selectivity index; series mostly up to 57.5 µM
Summary of the method: as §3

JEG-3 = assay: as above; details: Gynecologic cancer cell panel viability, ATPlite luminescence, 48 h; series mostly up to 57.5 µM
Summary of the method: as §3

OV90 = assay: as above; details: Gynecologic cancer cell panel viability, ATPlite luminescence, 48 h; series mostly up to 57.5 µM
Summary of the method: as §3

HACAT [4] = assay: qHTS assay to identify novel small-molecules to repurpose for Merkel cell carcinoma treatment (AID 1296009); details: MCC and control cell lines, CellTiter-Glo viability, 72 h; at 44.8 µM (top of the series) unless noted; further: nearly all actives have a fitted effect of over 60% in size
Summary of the method: as §2

CAOV3 = assay: Primary qHTS to identify gynecologic anti-cancer compounds using libraries of approved drugs and bioactive compounds (AID 1345084); details: Gynecologic cancer cell panel viability, ATPlite luminescence, 48 h; series mostly up to 57.5 µM; further: on the % scale 0 is the no-effect control and ±100 the full control effect; nearly all actives have a fitted effect of over 55% in size
Summary of the method: as §3

CCCN1CCC[C@@H](c2cccc(S(C)(=O)=O)c2)C1
inactive: max response (CRL-7250) -1.62% | max response (HaCat [1]) -5% | max response (KB-3-1) -6.47% | outcome (NIH3T3 [2]) | outcome (NIH3T3 [3]) | Potency (C33A) | outcome (CASKI) | Potency (Es-2) | Potency (HeLa) | Potency (Hek293T) | Potency (JEG-3) | Potency (OV90)

CO[C@H]1c2cc(C(C)C)c(O)c(O)c2[C@@]23CCCC(C)(C)C2[C@@H]1OC3=O (stereo partly drawn)
inactive: outcome (CRL-7250) | outcome (HaCat [1]) | outcome (KB-3-1) | outcome (NIH3T3 [2]) | outcome (HACAT [4]) | Potency (C33A) | outcome (CASKI) | Potency (Es-2) | Potency (HeLa) | Potency (Hek293T) | Potency (JEG-3) | Potency (OV90)

CC1(C)OC(=O)C=C[C@@]2(C)C1CC(=O)[C@]1(C)C2CC[C@@]2(C)[C@H](c3ccoc3)OC(=O)[C@H]3O[C@]321 (stereo partly drawn)
inactive: max response (CRL-7250) -0.596% | outcome (HaCat [1]) | outcome (KB-3-1) | max response (NIH3T3 [2]) -2.44% | outcome (HACAT [4]) inactive [at 17.4 µM] | Potency (C33A) | Potency (CAOV3) | outcome (CASKI) | Potency (Es-2) | Potency (HeLa) | Potency (Hek293T) | Potency (JEG-3) | Potency (OV90)

CCOC(=O)CSc1nc2c(sc3ccccc32)c(=O)n1CCCN1CCCC1
inactive: outcome (CRL-7250) | outcome (HaCat [1]) | outcome (KB-3-1) | outcome (NIH3T3 [2]) | outcome (HACAT [4]) | outcome (NIH3T3 [3]) | Potency (C33A) | Potency (CAOV3) | outcome (CASKI) | Potency (Es-2) | Potency (Hek293T) | Potency (JEG-3) | Potency (OV90)

CC1=C(C(=O)OC2OC(COC3OC(CO)C(O)C(O)C3O)C(O)C(O)C2O)C(C)(C)CCC1 (stereo not drawn)
inactive: max response (CRL-7250) -6.15% | outcome (HaCat [1]) | outcome (KB-3-1) | max response (NIH3T3 [2]) 0.403% | outcome (HACAT [4]) inactive [at 17.4 µM] | Potency (C33A) | Potency (CAOV3) | outcome (CASKI) | Potency (Es-2) | Potency (HeLa) | Potency (Hek293T) | Potency (JEG-3) | Potency (OV90)

Reference: PubChem BioAssay (NCATS)
